The results in this text go back to paper PMC4336329 (PLoS ONE, 2015).

Molecules are shown by their SMILES. The whole screen tested about 310,000 compounds, of which about 14,000 (4.5%) showed an effect of 50% or more. Effects have a minus sign here. The entries come from a sample that favours strong results as a whole.
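Further: peak tail current of the secondary pulse compared with the same well before compound.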

The target of this test is human ether-à-go-go-related gene (hERG) potassium channel (human, UniProt Q12809). Description: primary screen, population patch clamp on CHO cells stably expressing hERG; higher = less effect of the substance.
Sequence of human ether-à-go-go-related gene (hERG) potassium channel (Q12809 whole entry, looked up): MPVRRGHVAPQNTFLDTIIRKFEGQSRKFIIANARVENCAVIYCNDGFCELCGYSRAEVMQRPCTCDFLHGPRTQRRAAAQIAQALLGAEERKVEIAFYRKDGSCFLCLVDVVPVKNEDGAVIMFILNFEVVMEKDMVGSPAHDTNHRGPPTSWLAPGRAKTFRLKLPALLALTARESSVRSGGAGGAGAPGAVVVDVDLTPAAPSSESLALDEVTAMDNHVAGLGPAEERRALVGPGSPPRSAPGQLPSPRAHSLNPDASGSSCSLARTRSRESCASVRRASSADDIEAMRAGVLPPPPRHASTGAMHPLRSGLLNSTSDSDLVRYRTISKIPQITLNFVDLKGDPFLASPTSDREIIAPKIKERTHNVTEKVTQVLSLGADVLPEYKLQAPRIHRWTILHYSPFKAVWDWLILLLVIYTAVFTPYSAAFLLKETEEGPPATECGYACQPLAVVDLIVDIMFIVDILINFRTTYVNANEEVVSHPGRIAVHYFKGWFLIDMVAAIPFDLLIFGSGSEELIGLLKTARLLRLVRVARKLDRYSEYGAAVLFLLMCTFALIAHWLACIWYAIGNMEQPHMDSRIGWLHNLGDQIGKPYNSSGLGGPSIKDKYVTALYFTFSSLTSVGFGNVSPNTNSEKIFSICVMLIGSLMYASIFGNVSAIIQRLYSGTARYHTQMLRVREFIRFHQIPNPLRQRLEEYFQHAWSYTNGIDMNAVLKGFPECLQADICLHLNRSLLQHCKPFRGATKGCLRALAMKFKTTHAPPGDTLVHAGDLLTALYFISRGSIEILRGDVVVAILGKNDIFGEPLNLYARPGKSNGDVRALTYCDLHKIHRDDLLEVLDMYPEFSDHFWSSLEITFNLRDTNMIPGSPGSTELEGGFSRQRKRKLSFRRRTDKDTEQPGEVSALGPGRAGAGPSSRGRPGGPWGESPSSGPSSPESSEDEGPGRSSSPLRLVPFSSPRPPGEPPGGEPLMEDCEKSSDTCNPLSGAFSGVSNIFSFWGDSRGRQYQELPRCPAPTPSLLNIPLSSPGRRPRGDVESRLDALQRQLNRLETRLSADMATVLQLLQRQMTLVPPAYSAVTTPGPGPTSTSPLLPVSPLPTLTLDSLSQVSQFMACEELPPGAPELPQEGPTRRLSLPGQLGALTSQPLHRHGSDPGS
For `Cc1cc(C)c2nc(-c3ccccn3)cc(C(=O)Nc3ccc(S(=O)(=O)Nc4onc(C)c4C)cc3)c2c1`, the “hERG current change (%, negative = inhibition) at 10uM” value is recorded as -2.33%. With `COc1ccc(C2C3=C(CC(C)(C)CC3=O)Oc3ncn(Cc4ccco4)c(=N)c32)cc1` (stereo not shown), the “hERG current change (%, negative = inhibition) at 10uM” value is given as -68.3%. On to `O=C1NC(c2ccccc2)=NC1(NS(=O)(=O)c1ccccc1)C(F)(F)F` (stereo not shown), for which the “hERG current change (%, negative = inhibition) at 10uM” value is -3.5%.

For the molecule `COc1ccc(NC(=O)C2CCC(CNS(=O)(=O)c3csc(C(N)=O)c3)CC2)cc1OC` (stereo not shown), the “hERG current change (%, negative = inhibition) at 10uM” value is 15.3%.

Take `OC(CNCc1ccccc1Cl)COc1ccc(F)cc1` (stereo not shown): the “hERG current change (%, negative = inhibition) at 10uM” value was -21.3%. Under `Cc1ccc(S(=O)(=O)N2CCN(c3ccccc3)CC2)cc1C` stands 6.82%; under `NC(=O)N/N=C/c1cn(-c2ccccc2)nc1-c1cccnc1`, 4.92%; under `O=C(CSc1nncn1-c1ccccc1)Nc1c(F)cccc1F`, 3.19%.

Take `CCCCn1c(O)c(/C(CC)=N/N2CCCCC2c2cccnc2)c(=O)[nH]c1=S` (stereo not shown): the “hERG current change (%, negative = inhibition) at 10uM” value came out at -27%.

As to `COc1cc(NC(=O)C2CCC(CNc3c(N4CCC(C)CC4)c(=O)c3=O)CC2)cc(OC)c1` (stereo not shown), the “hERG current change (%, negative = inhibition) at 10uM” value is on record as 16.7%. Under `COc1cc(-c2nn3c(COc4ccccc4)nnc3s2)cc(OC)c1OC` stands 14.8%; under `COc1ccccc1NC(=O)CSc1nnc(-c2ccoc2C)n1CCc1ccccc1`, -64.8%. With `O=C(NCCN1CCOCC1)c1sc2ccccc2c1Cl`, the “hERG current change (%, negative = inhibition) at 10uM” value was -6.21%.

As for `CCOC(=O)C1=C(CS(=O)(=O)c2ccccc2)NC(=O)NC1c1ccccc1OCC` (stereo not shown), the “hERG current change (%, negative = inhibition) at 10uM” value is -4.89%.

Consider `CNc1nc(C)nc(-n2nc(C)cc2C)n1`, for which the “hERG current change (%, negative = inhibition) at 10uM” value is 15.8%. Take `O=C(COC(=O)c1ccc(S(=O)(=O)C(F)F)cc1)Nc1ccccc1C(=O)NC1CC1`: the “hERG current change (%, negative = inhibition) at 10uM” value is on record as 11.5%.

Take `C/C(=C\c1ccccc1)CN1CCN(c2ccccc2F)CC1`: the “hERG current change (%, negative = inhibition) at 10uM” value is 5.01%. For `OC(COC1CCCCC1)CN1CCN(c2ccccc2)CC1` (stereo not shown), the “hERG current change (%, negative = inhibition) at 10uM” value was -29.8%. In the case of `CCOc1ccc(C(=O)OCc2nnc(-c3cccs3)o2)cc1OC`, the “hERG current change (%, negative = inhibition) at 10uM” value is -54.9%.

With `Cc1ccc(C(=O)NNC(=O)CSc2nnc(-c3ccncc3)n2-c2ccc(C)cc2)cc1`, the “hERG current change (%, negative = inhibition) at 10uM” value is on record as -51.4%.

For `CCOc1ccc(N(CC(=O)NC2CCCC2)C(=O)CCCC(=O)Nc2ccccn2)cc1`, the “hERG current change (%, negative = inhibition) at 10uM” value was -10.8%. Regarding `O=C(Nc1ccccc1)c1ccccc1N=Cc1ccccc1O`, the “hERG current change (%, negative = inhibition) at 10uM” value is recorded as 2.2%. Under `Cc1ccc(C(=O)CN(CCCC(N)=O)S(=O)(=O)c2ccc([N+](=O)[O-])cc2)cc1` stands -66.7%; under `CC(=O)NS(=O)(=O)c1ccc(NC(=O)c2ccc(NC(=O)c3cccs3)cc2)cc1`, 2.48%; under `Clc1ccc(-c2nnc(SCc3ccon3)o2)c(Cl)c1`, -33.9%. The result for `CC(Oc1ccccc1)C(=O)NC1CCN(Cc2ccccc2)CC1` (stereo not shown) reads -26.8%; that for `COc1ccc(OCC(=O)N2c3ccc(C)cc3C3CN(C)CCC32)cc1` (stereo not shown), -5.12%. The result for `CCC(=O)N=c1sc2ccccc2n1-c1ccccc1` reads 17.8%; that for `Cc1ccc2nc(N3CCN(C(=O)c4ccco4)CC3)sc2c1`, -32%.

On to `O=C(N/N=C/c1ccccn1)C1CC1`, for which the “hERG current change (%, negative = inhibition) at 10uM” value is reported as -69.4%.

`Cc1ccc(C#CC[N+](C)(C)CC#Cc2ccccc2)cc1.[Br-]`: the “hERG current change (%, negative = inhibition) at 10uM” value is reported as -75.9%. The result for `CCOc1ccc(CCNC(=O)COC(=O)c2ccc(S(=O)(=O)N3CCCC3)cc2)cc1OCC` reads 25.7%. Take `O=C(N/N=C/c1cn(-c2ccccc2)nc1-c1cccnc1)c1ccccc1`: the “hERG current change (%, negative = inhibition) at 10uM” value was -60.7%. Turning to `O=C(CN1CCCCCC1)Nc1ccc(Br)cn1`, the “hERG current change (%, negative = inhibition) at 10uM” value was determined as -20.7%. Under `COc1ccc(CCN(C)C(=O)c2cc(-c3ccccc3)nc3ccccc23)cc1OC` stands -4.79%.

Take `Cc1cc(C=C(C#N)C#N)ccc1N1CCCC1`: the “hERG current change (%, negative = inhibition) at 10uM” value is recorded as -65%. Under `Cc1cc(N2CCN(S(=O)(=O)c3ccc(C)c(C)c3)CC2)c2ccccc2n1` stands -64.6%; under `Cc1cccc(CCNC(=O)CCNS(=O)(=O)c2cc(Br)cnc2N)c1`, -5.7%; under `CSC(=NC#N)N1CCN(c2ccc(Cl)cc2)CC1`, -38.3%.

With `CC(=O)c1ccc(NC(=S)NNC(=O)c2ccccc2[N+](=O)[O-])cc1`, the “hERG current change (%, negative = inhibition) at 10uM” value was 20%. Under `Cc1cc(=O)oc(C)c1C(=O)NCCCN1CCN(c2ccc(F)cc2)CC1` stands -53.6%; under `CCN1/C(=C\C(C)=O)Sc2ccc(OC)cc21`, 13.9%. Under `Cc1csc2nc(CSc3nc4ccccc4o3)c(Br)n12` stands 7.03%; under `Cc1ccc(NC(=O)c2nnn(-c3ccc4c(c3)OCCO4)c2N)cc1`, 9.9%; under `COc1ccc(CN(C)C(=O)c2ccc(NS(=O)(=O)c3ccc(F)cc3)cc2)c(OC)c1OC`, -55.6%. Under `Cc1cc(CN2CCC(n3nccc3NC(=O)c3ccccc3C)CC2)n[nH]1` stands -38%; under `Cc1cccc(-c2oc3ccc(-c4ccc5c(c4)OCO5)cc3c2C(=O)OCc2ccc(O)cc2)c1`, 6.27%; under `Cc1ccc(NC(=O)c2sc3nc4c(c(-c5ccco5)c3c2N)CCC4)cc1`, 11.6%. Consider `N#C/C=C(/N)c1ccc(Br)cc1`, for which the “hERG current change (%, negative = inhibition) at 10uM” value is recorded as 7.26%.

Turning to `COC(=O)CNC(=O)c1c(-c2ccccc2Cl)noc1C`, the “hERG current change (%, negative = inhibition) at 10uM” value was -5.68%. The result for `CN(CC(=O)Nc1ccccc1C(F)(F)F)C(=O)COc1ncnc2ccccc12` reads 1.42%; that for `Cn1c(=O)c2c(nc(SCCN3CCOCC3)n2Cc2ccccc2)n(C)c1=O`, -32.5%. Under `O=C(Cc1ccccc1)NCCS(=O)(=O)N1CCN(c2cccc(Cl)c2)CC1` stands -82.8%.

For the molecule `CC(C)CCN1CCN(CC#Cc2ccccc2)CC1CCO` (stereo not shown), the “hERG current change (%, negative = inhibition) at 10uM” value amounted to -49.9%. The result for `Cc1ccccc1NC(=S)N1CCC(C(=O)c2ccc(F)cc2)CC1` reads -45%; that for `Cc1nc(-c2ccc(S(=O)(=O)N3CCOCC3)cc2)cs1`, 12.8%. Under `CNCc1ccc(OCc2ccccc2)c(OC)c1` stands 0.71%. With `COc1ccc(Cl)c2sc(N(CCN(C)C)C(=O)c3ccc4c(c3)OCCO4)nc12.Cl`, the “hERG current change (%, negative = inhibition) at 10uM” value was -29.2%. The result for `O=C(N1CCOCC1)N(Cc1ccco1)CC1CCCO1` (stereo not shown) reads -48.5%. Under `CCOc1ccc(/C(O)=C2/C(=O)C(=O)N(CCCN3CCOCC3)C2c2ccc(C)cc2)cc1C` (stereo not shown) stands 23.8%; under `CCn1c(SCC(=O)NC2CC2)nnc1-c1ccc(OC)cc1`, 17.4%; under `CCCC(C)NC(=O)COC(=O)c1ccc2c(c1)C(=O)N(Cc1ccco1)C2=O` (stereo not shown), 15.8%.

As for `CCN(CC)CCn1c2ccc(F)cc2c2nc(C)sc21.Cl`, the “hERG current change (%, negative = inhibition) at 10uM” value is listed as -54.3%. Under `Cc1ccc2[nH]c(CN3CCC(CO)(CC4CCCCO4)CC3)c(C)c2c1` (stereo not shown) stands -43.7%; under `CC1CCN(C(=O)CN(c2ccccc2)S(=O)(=O)N(C)C)CC1`, 14.2%; under `CN(C)C1=NCCN1CCC1CCCC1`, 1.87%. The result for `O=C(Cn1cc2c(n1)CCCC2)NCCCN1CCN(c2ccccc2F)CC1` reads -31.1%; that for `Cl.O=C(COc1ccc(Br)cc1)OCCN1CCCCC1`, 11.8%; that for `CCCC(=O)Nc1nc2c(c(=O)[nH]1)CCCC2`, 10.2%.

In the case of `CCN1C(=NCCOC)N[C@@H](CCc2ccccc2)[C@H](C(=O)OC)[C@H]1C`, the “hERG current change (%, negative = inhibition) at 10uM” value is given as -1.21%.

Take `CN(C(=O)CSc1nc2c(cnn2-c2ccccc2)c(=O)[nH]1)C1CCS(=O)(=O)C1` (stereo not shown): the “hERG current change (%, negative = inhibition) at 10uM” value is 16.1%.

On to `COc1ccc(CCNC(=O)C2CCCN(S(=O)(=O)c3cccc4nonc34)C2)cc1OC` (stereo not shown), for which the “hERG current change (%, negative = inhibition) at 10uM” value is reported as 10.5%.

Turning to `CCCCCCNCC(=O)N1CCC(Cc2ccccc2)CC1`, the “hERG current change (%, negative = inhibition) at 10uM” value is on record as -71.7%.

`N#Cc1ccc(COC(=O)c2ccc3c(c2)OCO3)cc1`: the “hERG current change (%, negative = inhibition) at 10uM” value is listed as -27.4%.

For the molecule `CCOC(=O)c1c(C)n(CCN2CCN(C)CC2)c2ccc(OC)cc12.Cl`, the “hERG current change (%, negative = inhibition) at 10uM” value is given as -20.2%.

With `CCOC(=O)C1(CCOc2ccccc2)CCN(Cc2ccc3nonc3c2)CC1`, the “hERG current change (%, negative = inhibition) at 10uM” value was -17%. In the case of `COc1ccc(C(=O)OCC(=O)NCC2CCCO2)cc1` (stereo not shown), the “hERG current change (%, negative = inhibition) at 10uM” value was 17.7%. As to `O=S(=O)(c1ccc(NC2CCCCC2)cc1)N1CCOCC1`, the “hERG current change (%, negative = inhibition) at 10uM” value is -23.7%. Consider `CN(c1ccc(C(=O)N/N=C/c2cccc([N+](=O)[O-])c2)cc1)S(=O)(=O)c1ccccc1`, for which the “hERG current change (%, negative = inhibition) at 10uM” value was 1.88%. Under `Cc1ccc(CSCC(=O)NCCCN2CCOCC2)cc1` stands 11.4%; under `Cc1nc2ccccc2c(=O)n1-c1ccc(F)cc1F`, 3.52%. As for `Nc1ncnc2c1ncn2CCOc1ccccc1`, the “hERG current change (%, negative = inhibition) at 10uM” value is 5.18%.

For `COc1ccc(N/C=C(\C(C)=O)c2ccc(OC)c(OC)c2)cc1OC`, the “hERG current change (%, negative = inhibition) at 10uM” value is given as 18.2%. As for `CCOC(=O)C1CCN(C(=O)C2CCN(S(=O)(=O)c3cc(Cl)ccc3Cl)CC2)CC1`, the “hERG current change (%, negative = inhibition) at 10uM” value is -30.1%. For the molecule `COc1ccc(OC)c(/C=C/C(=O)OCC(=O)NC2CCCCCCC2)c1`, the “hERG current change (%, negative = inhibition) at 10uM” value was -4.68%. Turning to `CCn1cc(C(=O)OCC(=O)OC2CC(C)CCC2C(C)C)c(=O)c2ccc(C)nc21` (stereo not shown), the “hERG current change (%, negative = inhibition) at 10uM” value is -51.8%.

For the molecule `CCOC(=O)c1sc(NC(=O)CCN2CC(C)OC(C)C2)c(C(=O)OCC)c1C.O=C(O)C(=O)O` (stereo not shown), the “hERG current change (%, negative = inhibition) at 10uM” value was 13.9%.

As to `Cc1c(C(=O)N2CCC(Cc3ccccc3)CC2)cccc1[N+](=O)[O-]`, the “hERG current change (%, negative = inhibition) at 10uM” value is given as -34.3%.
